We go through 40 compounds from PubChem BioAssay.

Calls of active or inactive are those of the source.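 Rule for the calls, unless noted: active = viability at or under a set limit in both replicates, limit being median viability minus 3 SD (cut at about 48% in these data, passing the limit was not always enough); inconclusive = at or under the limit in just one replicate; inactive = at or above the limit in both replicates.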

One experiment can be described thus: H69AR cell proliferation blockers – human, duplicate replicates, primary screen (AID 580).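 Note: 100% = mean luminescence of untreated wells and 0% = no signal.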 The note with it: H69AR lung tumor cells viability, ATP luminescence, 72 h; at 10 µM; hits give low values.
In the case of `Cc1sc2ncnc(OCC(=O)N3CCN(S(=O)(=O)c4ccc(Cl)cc4)CC3)c2c1C`, the viability (commonly a read-out of living cells in per cent, often relative to untreated cells) is 84.8% (inactive).
Still for that read-out and setting: the same measure for `CCOC(=O)CNS(=O)(=O)c1c(C)noc1C`: 107% (inactive); for `COC(=O)c1onc(C(=O)c2ccccc2)c1C(=O)OC`: 97.1% (inactive); for `O=C(O)c1cccc(CN2C(=O)SC(Nc3ccccc3)C2=O)c1` (stereo not given): 103% (inactive).
Regarding `COC(=O)C1C(=O)c2c([nH]c(C(=O)OCCOC(C)C)c2C)CC1C` (stereo not given), the viability was 99.5% (inactive).
For `CCOC(=O)c1c(NC(=O)CSc2nnc(-c3ccc(OC)cc3)o2)sc2c1CCC2`, the viability was 82.1% (inactive).
As for `O=C(c1cccnc1NCc1ccccc1)N1CCOCC1`, the viability is 93.8% (inactive).
Still for that read-out and setting: the value for `O=C1CC(N2CCN(c3cccc(C(F)(F)F)c3)CC2)C(=O)N1c1ccccc1` (stereo not given) was 103% (inactive); that for `Cc1ccc(N=C2NC(=O)CS2)c(C)c1` was 102% (inactive).
With `O=C(NCc1cccs1)C1CCCN(c2ncccn2)C1` (stereo not given), the viability is 94.8% (inactive).
Take `Cc1cc2ncn(N)c2cc1C`: the viability was 98.8% (inactive).
The same measure, in the same setting: the value for `COc1ccccc1N1CCN(C(=O)CSc2nc(-c3ccccc3)cc(=O)[nH]2)CC1` was 88.1% (inactive).
`Cc1nn(-c2ccccc2)c(Cl)c1C(=O)NCC(=O)O`: the viability is 113% (inactive).
On to `COc1nc(N2CCOCC2)nc(-n2cccc2)n1`, for which the viability was 87.4% (inactive).
With `CCSc1nnc(NC(=O)C(CC)(C(F)(F)F)C(F)(F)F)s1`, the viability is 74% (inactive).
Same read-out and setting: the value for `COC(=O)C1CCN(C(=O)NC(C)(C)C)CC1` was 105% (inactive); that for `Cc1nn(-c2ccc(Cl)cc2)c2sc(C(=O)N3CCN(c4ccccn4)CC3)cc12` was 67.2% (inactive).
Same read-out and setting: the value for `COc1ccc(Oc2c(C)oc3cc(OC(=O)N4CCOCC4)ccc3c2=O)cc1` was 101% (inactive).
With `C[C@@H]1C[C@H](O)c2cc(Cl)ccc2N1`, the viability is 87.1% (inactive).
The same measure, in the same setting: the same measure for `O=C(NCCCNC1CCCCC1)c1ccc(/C=N/O)nc1`: 103% (inactive); for `CC(=O)Nc1ccc(S(=O)(=O)N2CCC(c3nc4ccccc4[nH]3)CC2)cc1`: 93.6% (inactive).
The same measure, in the same setting: the same measure for `CCOc1ccc(S(=O)(=O)Nc2ccccc2C(=O)Nc2ccccc2N2CCOCC2)cc1`: 93.4% (inactive); for `O=C(c1ccc(COc2c(F)c(F)c(F)c(F)c2F)o1)N1CCOCC1`: 88% (inactive).
Regarding `CC(C)[C@H](NC(=O)NC1CCCC1)C(=O)O`, the viability was 104% (inactive).
Same read-out and setting: the same measure for `CCOC(=O)C(C)(C)Sc1nc2c(cnn2-c2ccc(C)cc2)c(=O)[nH]1`: 79.9% (inactive).
As to `COc1ccccc1NC(=O)c1ccc(COc2ccccc2OC)o1`, the viability was 97.2% (inactive).
Consider `O=C(NCc1ccccn1)Nc1ccc2c(c1)OCO2`, for which the viability is 92.4% (inactive).
For the compound `CCSc1nnc(NC(=O)CSc2ncccn2)s1`, the viability was 107% (inactive).
Take `O=C(OCc1nnc(-c2ccc(Cl)cc2)o1)c1ccc(=O)n(Cc2ccccc2)n1`: the viability was 95.1% (inactive).
As to `COc1ccc(C(=O)NCCn2ccc3ccccc32)c(OC)c1`, the viability was 87.7% (inactive).
The same measure, in the same setting: the same measure for `O=C(NCc1cccs1)C1CCN(S(=O)(=O)c2cccs2)CC1`: 102% (inactive); for `CCC(C)n1[nH]c(=O)c2c(C)cc(C)nc21` (stereo not given): 98.8% (inactive).
As for `CC1(C)OC(=O)C(=CNC(CCC(N)=O)C(=O)O)C(=O)O1` (stereo not given), the viability is 86.2% (inactive).
As for `O=c1c(CN2CCN(Cc3ccccc3)CC2)coc2ccc(Cl)cc12`, the viability was 95.7% (inactive).
For the compound `Cn1c(=O)[nH]c2cc3ccccc3cc21`, the viability is 95.6% (inactive).
Take `COc1ccc(-c2[nH]nc3c2C(c2ccccc2OC(=O)N2CCOCC2)C(C#N)=C(N)O3)cc1` (stereo not given): the viability was 88.9% (inactive).
As for `COC(=O)C1=C(N)Oc2cc(C)[nH]c(=O)c2C1c1ccncc1` (stereo not given), the viability is 94.7% (inactive).
As for `CCn1c2ccccc2c2cc(NC(=O)CSc3nnc(C4CC4)n3Cc3ccco3)ccc21`, the viability is 79% (inactive).
For `O=C(CSc1nc2ncccc2[nH]1)Nc1ccc2c(c1)OCCO2`, the viability was 82% (inactive).
Same read-out and setting: the same measure for `CCSc1nnc(NC(=O)c2nn(C(C)C)c(=O)c3ccccc23)s1`: 79.4% (inactive).

A further experiment is described as follows: MRP1 drug-resistance reversers in H69AR cells – cell-based, doxorubicin co-treatment, pilot screen (AID 601;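 active = viability loss from added drug above about 55%, and viability with drug at most 40%, in both replicates, limit read from the data, passing the limit was not always enough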). The following applies: H69AR cells + 2 uM doxorubicin, CellTiter-Glo, 72 h; at 10 µM; hits give high values. (ATP-based viability assays read luminescence as a measure of living cells.)
Take `Cc1sc2ncnc(OCC(=O)N3CCN(S(=O)(=O)c4ccc(Cl)cc4)CC3)c2c1C`: the differential viability (reversal) is 0.87% (inactive).
With `CCOC(=O)CNS(=O)(=O)c1c(C)noc1C`, the differential viability (reversal) was 20.6% (inactive).
For the compound `COC(=O)c1onc(C(=O)c2ccccc2)c1C(=O)OC`, the differential viability (reversal) was 12.7% (inactive).
With `O=C(O)c1cccc(CN2C(=O)SC(Nc3ccccc3)C2=O)c1` (stereo not given), the differential viability (reversal) was 8.78% (inactive).
The same measure, in the same setting: the value for `COC(=O)C1C(=O)c2c([nH]c(C(=O)OCCOC(C)C)c2C)CC1C` (stereo not given) was 7.92% (inactive).
The same measure, in the same setting: the value for `CCOC(=O)c1c(NC(=O)CSc2nnc(-c3ccc(OC)cc3)o2)sc2c1CCC2` was -8.29% (inactive); that for `O=C(c1cccnc1NCc1ccccc1)N1CCOCC1` was 0.76% (inactive); that for `O=C1CC(N2CCN(c3cccc(C(F)(F)F)c3)CC2)C(=O)N1c1ccccc1` (stereo not given) was 13% (inactive).
On to `Cc1ccc(N=C2NC(=O)CS2)c(C)c1`, for which the differential viability (reversal) is 5.32% (inactive).
Consider `O=C(NCc1cccs1)C1CCCN(c2ncccn2)C1` (stereo not given), for which the differential viability (reversal) is 8.86% (inactive).
Turning to `Cc1cc2ncn(N)c2cc1C`, the differential viability (reversal) is 0.485% (inactive).
Turning to `COc1ccccc1N1CCN(C(=O)CSc2nc(-c3ccccc3)cc(=O)[nH]2)CC1`, the differential viability (reversal) was -1.75% (inactive).
For the compound `Cc1nn(-c2ccccc2)c(Cl)c1C(=O)NCC(=O)O`, the differential viability (reversal) is 1.59% (inactive).
In the case of `COc1nc(N2CCOCC2)nc(-n2cccc2)n1`, the differential viability (reversal) was 13.8% (inactive).
In the case of `CCSc1nnc(NC(=O)C(CC)(C(F)(F)F)C(F)(F)F)s1`, the differential viability (reversal) was 0.58% (inactive).
For `COC(=O)C1CCN(C(=O)NC(C)(C)C)CC1`, the differential viability (reversal) is 17.2% (inactive).
In the case of `Cc1nn(-c2ccc(Cl)cc2)c2sc(C(=O)N3CCN(c4ccccn4)CC3)cc12`, the differential viability (reversal) was 9.58% (inactive).
Consider `COc1ccc(Oc2c(C)oc3cc(OC(=O)N4CCOCC4)ccc3c2=O)cc1`, for which the differential viability (reversal) is -0.51% (inactive).
With `C[C@@H]1C[C@H](O)c2cc(Cl)ccc2N1`, the differential viability (reversal) is 7.69% (inactive).
Turning to `O=C(NCCCNC1CCCCC1)c1ccc(/C=N/O)nc1`, the differential viability (reversal) was 4.55% (inactive).
Same read-out and setting: the value for `CC(=O)Nc1ccc(S(=O)(=O)N2CCC(c3nc4ccccc4[nH]3)CC2)cc1` was 9.73% (inactive).
Turning to `CCOc1ccc(S(=O)(=O)Nc2ccccc2C(=O)Nc2ccccc2N2CCOCC2)cc1`, the differential viability (reversal) is 2.71% (inactive).
Still for that read-out and setting: the same measure for `O=C(c1ccc(COc2c(F)c(F)c(F)c(F)c2F)o1)N1CCOCC1`: 7.68% (inactive); for `CC(C)[C@H](NC(=O)NC1CCCC1)C(=O)O`: 15.2% (inactive).
Turning to `CCOC(=O)C(C)(C)Sc1nc2c(cnn2-c2ccc(C)cc2)c(=O)[nH]1`, the differential viability (reversal) is -16.5% (inactive).
Still for that read-out and setting: the same measure for `COc1ccccc1NC(=O)c1ccc(COc2ccccc2OC)o1`: 5.99% (inactive).
In the case of `O=C(NCc1ccccn1)Nc1ccc2c(c1)OCO2`, the differential viability (reversal) was 4.97% (inactive).
On to `CCSc1nnc(NC(=O)CSc2ncccn2)s1`, for which the differential viability (reversal) was 22.3% (inactive).
`O=C(OCc1nnc(-c2ccc(Cl)cc2)o1)c1ccc(=O)n(Cc2ccccc2)n1`: the differential viability (reversal) is 13.1% (inactive).
Turning to `COc1ccc(C(=O)NCCn2ccc3ccccc32)c(OC)c1`, the differential viability (reversal) was -0.23% (inactive).
For `O=C(NCc1cccs1)C1CCN(S(=O)(=O)c2cccs2)CC1`, the differential viability (reversal) was 26.9% (inactive).
Turning to `CCC(C)n1[nH]c(=O)c2c(C)cc(C)nc21` (stereo not given), the differential viability (reversal) was 9.86% (inactive).
For `CC1(C)OC(=O)C(=CNC(CCC(N)=O)C(=O)O)C(=O)O1` (stereo not given), the differential viability (reversal) was -14.4% (inactive).
On to `O=c1c(CN2CCN(Cc3ccccc3)CC2)coc2ccc(Cl)cc12`, for which the differential viability (reversal) was 12.5% (inactive).
`Cn1c(=O)[nH]c2cc3ccccc3cc21`: the differential viability (reversal) was 16.5% (inactive).
The same measure, in the same setting: the value for `COc1ccc(-c2[nH]nc3c2C(c2ccccc2OC(=O)N2CCOCC2)C(C#N)=C(N)O3)cc1` (stereo not given) was 1.89% (inactive); that for `COC(=O)C1=C(N)Oc2cc(C)[nH]c(=O)c2C1c1ccncc1` (stereo not given) was 7.35% (inactive); that for `CCn1c2ccccc2c2cc(NC(=O)CSc3nnc(C4CC4)n3Cc3ccco3)ccc21` was -16.2% (inactive).
For the compound `O=C(CSc1nc2ncccc2[nH]1)Nc1ccc2c(c1)OCCO2`, the differential viability (reversal) was -0.395% (inactive).
`CCSc1nnc(NC(=O)c2nn(C(C)C)c(=O)c3ccccc23)s1`: the differential viability (reversal) was -9.27% (inactive).
